# Unmarked numbers belong to inactive results. Calls come from the whole dose curve; as a rule, active = well fitted curve in the direction sought with a large enough effect; inconclusive = small, poorly fitted or top-dose-only effect, or effect the other way, or another doubt; inactive = no such curve, though single readings can be large or run the other way.
# Experiment: qHTS for inhibitors of adenylyl cyclases using a fission yeast platform: a pilot screen against the NCATS LOPAC library (AID 1347410)
# Details: S. pombe CHP2027, fbp1-GFP fluorescence, 18 h, yeast expressing mammalian AC9 and human GNAS; series mostly up to 57.5 µM; activity, positive = inhibition (GFP gain): at the top concentration
# Text: PI: Charles S. Hoffman Ph.D
# Boston College, 140 Commonwealth Ave., Chestnut Hill, MA
# Assay Development and Screening Technology Laboratory (ADST)
# National Center for Advancing Translational Sciences (NCATS), Rockville, MD
# National Institute of Health (NIH), Bethesda, Maryland
# The fission yeast Schizosaccharomyces pombe uses a cAMP signaling pathway to link glucose-sensing to Protein Kinase A activity in order to regulate cell growth, sexual development, gluconeogenesis, and exit from stationary phase. Here, we describe the successful functional expression of all ten mammalian adenylyl cyclase (AC) genes, along with the human GNAS G-alpha gene in this organism. By measuring expression of a PKA-repressed fbp1-GFP reporter together with direct measurements of intracellular cAMP levels, one can detect both basal AC activity from all ten AC genes as well as GNAS-stimulated activity from eight of the nine transmembrane ACs (tmACs; AC2-AC9).
# Further confirmation and validation of active compounds lead to the identification of diphenyleneiodonium chloride (DPI) as an inhibitor of basal AC activity. This fluorescence based fbp1-GFP-GNAS screening technology could facilitate the development of therapeutic compounds that target GNAS or the ACs, an area in which there is significant unmet need.
# The gain-of-signal output is not substantially affected by cytotoxic compounds within the library.
# Getz RA, et al., A fission yeast platform for heterologous expression of mammalian adenylyl cyclases and high throughput screening, Cellular Signaling, 2019, 60: 114-121. doi.org/10.1016/j.cellsig.2019.04.010.
# PROTOCOL TABLE (as described by Inglese J, Shamu CE and Guy RK. 2007)
# SEQUENCE No. (e.g., 1, 2, 3, etc.); […] (e.g., Cells, Incubation, Reagent, etc.); VALUE; DESCRIPTION.
# 1; Dispense growth medium; 2 uL; black, clear bottom, low base, 1536-well Aurora assay plate.
# 2; Compounds and control; 23 nL; Kalypsis pin tool (Wako USA) equipped with a 1536-well pin head to transfer to the assay plates.
# 3; Dispense yeast cells; 2 uL; CHP2027 cells.
# 4; Incubation; 18 hours (dark at 30C); Non-humidified microbial incubator.
# 5; Detector; 425V; Fluorescence; laser scanning cytometry.
# NOTES (numbers refer to Sequence numbers above)
# 1. S. pombe growth medium EMM containing histidine, lysine, and uracil was initially dispensed into the assay plate to avoid yeast contamination using a Multidrop Combi dispenser (Thermo Fisher Scientific).
# 2. 10 mM stock solution of DPI (Sigma-Aldrich D2926) dissolved in DMSO was used as a 16-point dose response positive control, while 1.11 mM DPI stock solution was used as a single point max response positive control. Solvent DMSO was used as the negative control. Control DPI was transferred as a single-dose (column 3; rows 1-32; 1.11 mM stock), and multi-dose (column 4; rows 1-32; 10mM stock; 1:1.5 dilution; 16pnt titration) positive controls. Vehicle control DMSO was pinned into column 1-2, rows 1-32. Lopac compounds were pinned into columns 5-48 resulting to a final concentration range 57 µM to 78.4 nMControl DPI stock (10 mM) was prepared by dissolving 10 mg in 3.18 mL DMSO; while 1.11 mM DPI stock was prepared by mixing 100 uL of 10 mM DPI with 800 uL DMSO. To create the control plates, we initially start with a 384-well compound working plate. With a repeater pipette, (a.) 16 uL/well of 1.11 mM DPI was added to column 3; (b.) 16 uL/well of DMSO was added into rows 2-16 of column 4; (c.) 50 uL/well of DPI added to rows 1 and 2 of column 4; (d.) 32 uL serial dilution (two-thirds-fold) from rows 2 to 16 of column 4 with manual pipette. From the 384-well compound working plate, 7 uL of respective control compound was transferred to respective columns of the 1536-well compound plate using a multichannel pipette.
# 3. S. pombe CHP2027 (AC9-GNAS-PDE4D2) expressing fbp1-GFP cells were grown at 30C in EMM medium containing histidine, lysine, and uracil. […]
row,Structure (SMILES),"activity, positive = inhibition (GFP gain) [%]"
1,O=c1cc(O)cc(/C=C/c2ccc(O)c(O)c2)o1,-0.438
2,O=S(=O)(c1cccc2c(Cl)cccc12)N1CCCNCC1,-0.438
3,NC(N)=NC(N)=Nc1ccccc1,0.262
4,CCN(CC)CCCCCCCCOC(=O)c1cc(OC)c(OC)c(OC)c1,-0.438
5,CCCn1c(=O)c2[nH]c(C3CCCC3)nc2n(CCC)c1=O,-0.438
6,CCCCCCN(CCCCCC)C(=O)Cc1c(-c2ccc(F)cc2)[nH]c2ccccc12,0.624
7,CC(N)=O,-0.438
8,CN(CC[C@@H](Oc1ccc(C(F)(F)F)cc1)c1ccccc1)CC(=O)O,0.188
9,NC/C=C\C(=O)O,0.137
10,O=C1NC(=O)c2cc(Nc3ccccc3)c(Nc3ccccc3)cc21,-0.438
11,CC1=C(C(=O)O)N2C(=O)[C@@H](NC(=O)C(N)C3=CCC=CC3)[C@H]2SC1 (stereo not given in full),-0.438
12,CN(C)C(=O)/N=N/C(=O)N(C)C,-0.438
13,CN1CC(O)C(O)C(O)C1CO (stereo not given),-0.438
14,CC(=O)[C@H]1CCC2C3CC=C4C[C@@H](OS(=O)(=O)O)CC[C@]4(C)C3CC[C@@]21C (stereo not given in full),-0.0348
15,CC1C(=O)N(C)C(=O)c2nc[nH]c21 (stereo not given),0.327
16,C[N+](C)(C)CC=O,-0.438
17,Nc1nc2c(nc(Br)n2C2OC3COP(=O)(O)O[C@@H]3C2O)c(=O)[nH]1 (stereo not given in full),-0.438
18,NC1C=CC=C(C(=O)O)C1 (stereo not given),-0.438
19,NCCNS(=O)(=O)c1cccc2c(Cl)cccc12,-0.438
20,Nc1nc2ccc(Cl)cc2c2nc(-c3ccco3)nn12,-0.438

row,Structure (SMILES),"activity, positive = inhibition (GFP gain) [%]"
1,Nc1ncnc2c1c(-c1ccc(Oc3ccccc3)cc1)cn2C1CCCC1,-0.438
2,NC(C(=O)N[C@@H]1C(=O)N2C(C(=O)O)=C(Cl)CS[C@H]12)c1ccccc1 (stereo not given in full),-0.438
3,O=c1ccc2c(OCCCCc3ccccc3)c3ccoc3cc2o1,-0.438
4,NCCS(=O)O,-0.438
5,N[C@H](C(=O)O)[C@H](Cc1ccccc1)C(=O)O,-0.438
6,COc1ccc(NC(=O)c2ccc(-c3ccc(-c4noc(C)n4)cc3C)cc2)cc1N1CCN(C)CC1,0.652
7,CC(C)NCC(O)COc1ccc(CC(N)=O)cc1 (stereo not given),-0.438
8,c1ccc(C(NCCNC(c2ccccc2)c2ccccc2)c2ccccc2)cc1,0.165
9,CC[C@@H]1Cc2cc(O)ccc2C2=C1c1ccc(O)cc1C[C@H]2CC,0.202
10,CCCc1c(-c2ccc(O)cc2)nn(-c2ccc(O)cc2)c1-c1ccc(O)cc1,0.322
11,CC(=O)SC1CC2=CC(=O)CC[C@]2(C)C2CC[C@@]3(C)C(CC[C@@]34CCC(=O)O4)C12 (stereo not given in full),0.183
12,C=CCN1CCc2c(cc(O)c(O)c2Br)[C@@H](c2ccccc2)C1,-0.438
13,C=CCn1c(=O)c2c(nc(-c3ccc(S(=O)(=O)O)cc3)n2C)n(C)c1=O,-0.438
14,Nc1ncnc2c1nc(Br)n2C1OC2COP(=O)(O)O[C@@H]2C1O (stereo not given in full),0.963
15,O=C(O)c1cccnc1C(=O)O,-0.438
16,Cn1ccnc1,-0.438
17,Brc1c(Br)c(Br)c2[nH]cnc2c1Br,-0.438
18,CC1=C(/C=C/C(C)=C/C=C/C(C)=C\C(=O)O)C(C)(C)CCC1,-0.058
19,O=c1ccn([C@@H]2O[C@H](COP(=O)(O)OP(=O)(O)O)[C@@H](O)[C@H]2O)c(=O)[nH]1,-0.438
20,c1ccc2c(c1)CC(N1CCN(c3cccc4c3OCCO4)CC1)C2,0.193

# Reference: PubChem BioAssay (NCATS)
